High-throughput results from PubChem BioAssay.
In the library only some 3.5% were active in any assay of this set; here they are far more common.
LEDGF integ inh = blocks HIV-1 LEDGF/p75-dependent DNA integration; TR-FRET IN-LEDGF/p75 DNA integration, Eu/Cy5; inhibition, % at 3.7 µM; 370,000 compounds, 0.64% hits; AID 743269;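 active = inhibition above the screen-wide mean plus 3 SD, cut at about 13% in these data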;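 also: signal is the Cy5 over europium emission ratio at 671 and 618 nm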
rCAG binder = r(CAG) repeat RNA binding. 370,000 compounds, 1.3% hits. inhibition, % at 3 µM. AID 651821. TO-PRO-1 dye displacement fluorescence;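 active = inhibition above the plate cutoff, the mean of all test compounds on that plate plus 3 SD, cut at about 35% in these data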;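 also: higher means more dye released from RNA so lower well fluorescence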
UHRF1 binding = human UHRF1 methylated DNA binding inhibitors | Q96T88 | UHRF1 binding to methylated oligo, TR-FRET | inhibition, % at 4.4 µM | 370,000 compounds, 0.75% hits | AID 687016; in the data active = inhibition above about 21%;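 also: UHRF1 SRA domain binding a hemimethylated CpG hairpin DNA probe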
MBD2 inh = inhibitors of human MBD2 binding to methylated oligonucleotide | 370,000 compounds, 0.31% hits | TR-FRET | AID 686964 | inhibition, % at 4.4 µM; in the data active = inhibition above about 13%
DNMT1 inh = DNMT1 (human) enzyme inhibition; 360,000 compounds, 0.83% hits; inhibition (reported as % activation of signal), % at 10 µM; P26358; DNMT1 molecular beacon, Hinp1I cleavage, fluorescence; in the data active = inhibition above about 50%
PG9 binder = small molecules binding HIV-1 gp120 antibody PG9; TR-FRET gp120-PG9 antibody binding; inhibition, % at 6.7 µM; 360,000 compounds, 0.43% hits; in the data active = inhibition above about 8.5%
Numbers stand for hits; i = inactive; nt = not tested or not shown.

SMILES | LEDGF integ inh | rCAG binder | UHRF1 binding | MBD2 inh | DNMT1 inh | PG9 binder
CN(C(=O)[C@@H](C1CC1)[C@@H](O)c1ccc2ccccc2c1)c1ccccc1 | i | i | i | i | nt | nt
Cc1cccc(Sc2ccc([N+](=O)[O-])cc2[N+](=O)[O-])n1 | i | i | 28.0 | i | i | i
C=CCn1c(SCC(N)=O)nnc1-c1cnccn1 | i | i | 74 | i | i | i
COc1ccc(-c2ccc(NS(=O)(=O)c3cc([N+](=O)[O-])ccc3C)cc2)nn1 | i | i | i | i | i | i
Cc1cc(C(=O)O)ccc1-c1ccc(/C=C2\NC(=O)N(Cc3ccccc3Cl)C2=O)o1 | nt | nt | nt | nt | 63.8 | nt
CCCOc1ccc(N)cc1N | 38 | i | i | i | i | i
Cc1ccc([C@H]2C[C@H](O)[C@@H](n3cc(C4CC4)nn3)CN2C(=O)C2CCCCC2)cc1 | i | i | i | i | i | i
CCOc1cc(C2C3=C(CCCC3=O)N(CCC(=O)O)C3=C2C(=O)CCC3)ccc1OS(=O)(=O)c1ccc(C)cc1 | i | i | i | i | i | i
Cc1nc2cc(C(=O)N3c4ccccc4CC3C)ccc2s1 (stereo not given) | i | i | 21.8 | i | i | i
CCOc1cc(C2CC(=O)N3CN(C4CCCCC4)CSC3=C2C#N)ccc1O (stereo not given) | i | i | i | i | i | i
O=C(O)c1ccccc1CC(CCc1ccccc1)C(=O)O (stereo not given) | i | i | 20.8 | i | i | i
O=[N+]([O-])c1cccc(COc2cccc(CN3CCCC3)c2)c1 | i | i | i | i | i | i
Cc1ccc(-c2c[n+](CC(=O)Nc3ccc(C)cc3C)c3n2CCC3)cc1 | i | i | 37 | i | i | i
c1ccc2c(C(c3nnnn3-c3ccc4c(c3)OCCO4)N3CCOCC3)ccnc2c1 (stereo not given) | i | i | 22 | i | nt | i
COc1ccccc1NC(=O)N1CCN(C)CC1 | i | i | 34 | i | i | i
COC(=O)CSc1nc(N2CCCCC2)c2c(c1C#N)CCCC2 | i | i | i | i | i | i
COC(=O)C1CN(Cc2ccc(OC)cc2)CCS(=O)(=O)N1Cc1ccc(C(F)(F)F)cc1 (stereo not given) | i | i | i | i | nt | nt
CCOC(=O)C1(Cc2cccc(OC)c2)CCN(C/C=C/c2ccccc2)CC1 | i | i | 32.5 | i | i | i
C[C@H](O)[C@@H]1C(=O)N2CCc3c([nH]c4c(-c5ccc6c(c5)OCO6)cccc34)[C@@H]2C[C@@H]1N(C)C(=O)c1ccccc1F | i | i | i | i | nt | nt
O=C(O)COc1ccc(/C=N/NC(=O)c2ccc(-c3csc(Nc4ccc(Cl)cc4)n3)cc2)cc1 | i | i | 21 | i | i | i
CN(C)CCCN=c1cc(-c2ccccc2)oc2ccc(Cl)cc12 | i | i | i | i | 52.3 | i
COC(=O)c1ccc(NC(=O)CSc2nc3[nH]ncc3c(=O)[nH]2)cc1 | i | i | i | i | i | i
CCCn1c(SCC(=O)N(CC)c2c(N)n(Cc3ccccc3)c(=O)[nH]c2=O)nnc1-c1ccncc1 | i | i | i | i | i | i
O=C(O)c1ccc(NS(=O)(=O)c2ccc(Cl)c(C(=O)Nc3ccccc3)c2)cc1 | i | i | 23 | i | i | i
O=C(CN1CCc2onc(-c3ccc(-n4cc(COc5ccc([N+](=O)[O-])cc5)nn4)cc3)c2C1=O)N1CCOCC1 | i | i | i | i | nt | nt
SMILES | LEDGF integ inh | rCAG binder | UHRF1 binding | MBD2 inh | DNMT1 inh | PG9 binder
COc1cc(NS(=O)(=O)c2ccc(NS(=O)(=O)c3ccc(C)cc3)cc2)nc(OC)n1 | i | i | i | i | i | i
O=C(Nc1ccnn1C1CCNCC1)c1ccc2c(c1)OCO2 | i | i | i | i | i | i
CC1=CC2C3C(=O)N(c4ccccc4)C(=O)C3C1C(=O)C2(O)C(C)C (stereo not given) | i | i | i | i | nt | i
CCOc1ncccc1C(=O)Nc1ccc(F)c(Cl)c1 | i | i | 76.2 | i | i | i
O=C(NCc1cnn(-c2ccccc2)c1)C1CCC(=O)N(C2CC2)C1 (stereo not given) | i | i | i | i | i | i
Cc1ccc(S(=O)(=O)N2[C@@H](c3ccc(F)cc3)C(C(=O)O)=CC[C@H]2c2cccc(Cl)c2)cc1 | i | i | i | i | i | i
CC1=C(C(=O)OCc2ccccc2)C(c2ccccc2Cl)NC(=O)N1CCCC(=O)O (stereo not given) | i | i | i | i | i | i
CC(=O)C1=C(O)C(=O)N(c2ccc(O)cc2)C1c1cccc(F)c1 (stereo not given) | i | i | i | i | i | i
COc1ccccc1C(=O)NCc1n[nH]c(=S)n1Cc1ccccc1 | i | i | 44.4 | i | i | i
Oc1ccccc1/C=N/Nc1cc(N2CCCC2)nc(N2CCCC2)n1 | i | i | i | i | 57.8 | i
